Structures are written as SMILES. Inconclusive results are not listed. Activity calls are given as the source filed them. How the source made its calls: active means hit-call score of the fitted dose curve at least 0.9, where 1 is the maximum; inconclusive means response in the unintended direction; inactive means score below 0.9.

For this experiment, the target named is human CYP2B6, CYP2B6 (gene 1555) (UniProt P20813). Put plainly: NVS_ADME_hCYP2B6: NovaScreen (NVS) CYP450-related Enzyme Activity (ADME) Assay for human CYP2B6 (AID 2283101). As to the method: NVS_ADME_hCYP2B6 is a biochemical, single-readout assay that uses extracted gene-proteins in a cell-free assay. Measurements were taken 1 hour after chemical dosing in a 96-well plate.NVS_ADME_hCYP2B6 is one of one assay component(s) measured or calculated from the NVS_ADME_hCYP2B6 assay. It is designed to make measurements of enzyme activity, a form of enzyme reporter, as detected with fluorescence intensity signals by Fluorescence technology.Data from the assay component NVS_ADME_hCYP2B6 was analyzed into 1 assay endpoint. This assay endpoint, NVS_ADME_hCYP2B6, was analyzed in the positive analysis fitting direction relative to Acetonitrile as the negative control and baseline of activity. Using a type of enzyme reporter, loss-of-signal activity can be used to understand changes in the enzymatic activity as they relate to the gene CYP2B6. Furthermore, this assay endpoint can be referred to as a primary readout, because this assay has produced multiple assay endpoints where this one serves a enzymatic activity function. To generalize the intended target to other relatable targets, this assay endpoint is annotated to the cyp intended target family, where the subfamily is xenobiotic metabolism.
Chain of human CYP2B6, CYP2B6 (gene 1555) (P20813 whole entry, looked up): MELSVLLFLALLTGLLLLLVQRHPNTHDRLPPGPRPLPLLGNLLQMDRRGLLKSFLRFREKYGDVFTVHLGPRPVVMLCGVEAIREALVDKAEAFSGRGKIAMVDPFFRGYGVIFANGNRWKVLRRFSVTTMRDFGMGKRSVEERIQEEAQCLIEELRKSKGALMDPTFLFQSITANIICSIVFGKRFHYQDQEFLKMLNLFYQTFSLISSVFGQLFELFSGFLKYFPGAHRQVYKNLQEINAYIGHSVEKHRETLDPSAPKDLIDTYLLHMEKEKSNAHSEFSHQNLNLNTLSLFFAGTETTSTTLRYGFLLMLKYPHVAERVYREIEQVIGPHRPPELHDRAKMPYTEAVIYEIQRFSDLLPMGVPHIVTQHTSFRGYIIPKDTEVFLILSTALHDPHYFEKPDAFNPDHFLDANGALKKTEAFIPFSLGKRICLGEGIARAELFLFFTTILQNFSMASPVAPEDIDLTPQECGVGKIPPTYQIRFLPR
Binding assays used specific radioligands (tritiated, iodinated) with non-radioactive competitive displacement ligands in agonist or antagonist protocols (as indicated) and various reference compounds and inhibitors to titrate specific binding to receptors and transporters. Most enzyme assays (CYPs, kinases, phosphatases, proteases, HDACs) used recombinant protein and specific substrates (fluorescence mostly, some colorimetric and radioactive) and inhibitors, followed by a biochemical separation of substrate and product. All assays for the biochemical HTS were initially run in duplicate at a single concentration (10 uM for CYP450 assays and 25 uM for all others). […] Each assay was run with positive and negative controls, and concurrent controls on every plate. The follow-up (secondary) screen tested active chemical-pairs in concentration series, as well as a few additional assays not tested in the primary screen, some selected negative inactives, and several cases re-run in the concentration series for confirmatory purposes.
Turning to `CCc1cccc(CC)c1N(COC)C(=O)CCl`, the AC50 is 1.58 µM (active).
Then `CC[C@H](C)[C@H]1O[C@]2(C=C[C@@H]1C)C[C@@H]1C[C@@H](C/C=C(\C)[C@@H](O[C@H]3C[C@H](OC)[C@@H](O[C@H]4C[C@H](OC)[C@@H](NC)[C@H](C)O4)[C@H](C)O3)[C@@H](C)/C=C/C=C3\CO[C@@H]4[C@H](O)C(C)=C[C@@H](C(=O)O1)[C@]34O)O2`, with 8.42 µM (active); and `CCc1cccc(C)c1N(C(=O)CCl)C(C)COC` (stereo not drawn), with 2.11 µM (active); and `CCOP(=S)(OCC)Oc1ccc2c(C)c(Cl)c(=O)oc2c1`, with 0.433 µM (active).
Then `C[Si](Cn1cncn1)(c1ccc(F)cc1)c1ccc(F)cc1`, with 0.238 µM (active).
Then `Nc1c(Cl)cc([N+](=O)[O-])cc1Cl`, with 3.48 µM (active).
As to `COP(=O)(OC)SCn1c(=O)oc2cc(Cl)cnc21`, the AC50 is 9 µM (active).
For `FC(F)C(F)(F)OCC(Cn1cncn1)c1ccc(Cl)cc1Cl` (stereo not drawn), the AC50 is 3.74 µM (active).
Then `CCCSP(=O)(OCC)Oc1ccc(Br)cc1Cl` (stereo not drawn), with 11.3 µM (active); and `CCOC(=O)CC(SP(=O)(OC)OC)C(=O)OCC` (stereo not drawn), with 2.49 µM (active).
Turning to `CCCOCC(=Nc1ccc(Cl)cc1C(F)(F)F)n1ccnc1`, the AC50 was 1.58 µM (active).
With `CC(C1CC1)C(O)(Cn1cncn1)c1ccc(Cl)cc1` (stereo not drawn) the figure was 6.32 µM (active); with `CCOP(=S)(OCC)Oc1ccc([N+](=O)[O-])cc1`, 0.99 µM (active).

The term AC50 denotes the concentration giving half of the maximal activity seen.

For the origin of these results see PubChem BioAssay (EPA / NIEHS).
